# ERb coact inh: blocks coactivator binding to human estrogen receptor beta. Q92731. TR-FRET ER-beta LBD / SRC1-Cy5 peptide binding; receptor agonist-loaded with 1 µM estradiol. inhibition, % at 25.6 µM. 1.3% of 86,000 active;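 active = compounds whose percent inhibition of the receptor-coactivator binding signal exceeds about 50% in the single-dose screen, limit read from the data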;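 note: 0% = receptor plus peptide wells without compound and 100% = peptide-only wells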
# ERa SRC1 inh: blocks coactivator binding to human estrogen receptor alpha. TR-FRET ER-alpha LBD / SRC-1 peptide, estradiol-bound. 1.7% of 86,000 active. P03372. inhibition, % at 25.6 µM; in the data active = inhibition above about 50%;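 note: 0% = receptor plus peptide control and 100% = peptide only without receptor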
# Target sequence (P03372 whole entry, looked up, the tested form may be a part): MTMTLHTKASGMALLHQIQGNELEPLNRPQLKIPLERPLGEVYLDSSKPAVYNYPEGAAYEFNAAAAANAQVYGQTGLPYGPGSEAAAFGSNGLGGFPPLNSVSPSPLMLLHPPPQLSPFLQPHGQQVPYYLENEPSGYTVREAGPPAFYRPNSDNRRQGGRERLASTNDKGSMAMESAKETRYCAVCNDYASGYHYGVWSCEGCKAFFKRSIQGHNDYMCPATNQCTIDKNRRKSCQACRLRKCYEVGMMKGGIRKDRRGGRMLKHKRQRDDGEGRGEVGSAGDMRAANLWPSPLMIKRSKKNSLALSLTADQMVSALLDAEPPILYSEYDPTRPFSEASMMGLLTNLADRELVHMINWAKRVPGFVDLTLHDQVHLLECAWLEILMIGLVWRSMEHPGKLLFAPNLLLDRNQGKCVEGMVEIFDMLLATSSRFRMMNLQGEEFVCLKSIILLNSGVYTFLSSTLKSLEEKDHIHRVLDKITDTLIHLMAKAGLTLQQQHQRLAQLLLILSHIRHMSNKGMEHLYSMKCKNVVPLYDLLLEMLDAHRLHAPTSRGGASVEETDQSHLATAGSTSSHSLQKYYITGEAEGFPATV
# E-sel TNF inh: blocks E-selectin expression induced by TNF alpha. HUVEC TNFa-induced E-selectin immunofluorescence, high content. inhibition, % at 2 µM. 0.71% of 120,000 active. AID 1246;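 active = inhibition above the batch mean plus 3 SD, and confirmed as a hit on visual image review, cut at about 43% in these data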;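 note: 0% = TNF-stimulated DMSO wells and 100% = unstimulated control wells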
# ERa SRC1 pot: enhances coactivator binding to human estrogen receptor alpha | P03372 | TR-FRET ERalpha-LBD/SRC-Cy5 coactivator binding, 2 h; 100 = basal binding, no effect | coactivator binding (% of control), % at 25.6 µM | 1.3% of 86,000 active | AID 639; in the data active = activity above about 200%;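 note: binding measured in presence of low estradiol as agonist stimulus; 0% = peptide alone without receptor and 100% = receptor with peptide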
# F-actin modifier: alters cytoskeleton assembly in HUVEC cells; inhibition, % at 2 µM; 0.18% of 91,000 active; HUVEC TNFa F-actin phalloidin imaging, high content;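 active = inhibition above the batch mean plus 3 SD and confirmed as a hit by visual image inspection, cut at about 30% in these data, passing the limit was not always enough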
# Calb biofilm kill: kills Candida albicans biofilms; C. albicans biofilm + clotrimazole, Alamar Blue; inhibition, % at 6 µM; 0.14% of 85,000 active; AID 834;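 active = inhibition above 20%; inactive = inhibition below 20%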;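 note: preformed 24 hr biofilms exposed to compound for 48 hr; 0% = biofilm without compound and 100% = blank killed by clotrimazole plus chlorhexidine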
# An asterisk follows results filed as active; · = no result given; [ ] = remark or other dose. Sampled rows, rich in hits. Any-hit rate of the full collection: about 2.9%.
SMILES,ERb coact inh,ERa SRC1 inh,E-sel TNF inh,ERa SRC1 pot,F-actin modifier,Calb biofilm kill
O=C(Nc1nccs1)c1cccc(NC(=O)c2ccco2)c1,11,15,-22,93,0,4
C/C(=N\Nc1cccc2cccnc12)c1ccccc1O,·,·,72*,·,·,·
Cc1cccc(C)c1NC(=O)CSc1ncnc2nc[nH]c12,·,·,·,·,8,·
c1coc(Cn2nnnc2CN2CCN(C3CCCC3)CC2)c1,14,2,-15,94,14,2
COc1ccccc1-c1nc(-c2ccc(Br)cc2)no1,5,16,-7,138,·,6
Cc1cccc2cc(C#N)c(SCC(=O)Nc3ccccc3N3CCOCC3)nc12,13,20,13,295*[fluorescence artefact?],17,8
Cc1ccc(-n2c([O-])nc(-[n+]3ccccc3)c2C=O)cc1,·,·,·,·,37*,·
N#C/C(=C\c1c(N2CCC(C(N)=O)CC2)nc2ccccn2c1=O)S(=O)(=O)c1ccccc1,53*,23,11,94,-3,1
CCN(CC)c1ccc(C2C(C(=O)OCCOC)=C(C)NC3=C2C(=O)CC(C)(C)C3)cc1 (stereo not given),5,-3,61*,113,-44,6
Cc1ccc(/C=c2\sc3nc(-c4ccco4)nn3c2=O)o1,64*[fluorescence artefact?],70*,·,113,-8,6
Cc1sc2c(c1C)c(=O)nc1scc(C)n12,4,12,8,112,8,-2
Cc1c(CNCc2cccs2)c(C(=O)O)c(C)n1Cc1ccccc1,-6,-3,-17,229*[fluorescence artefact?],-9,7
Cc1ccc(NC(=O)COC(=O)/C=C/c2cccs2)c(C)c1,·,·,-44,·,·,·
CCOC(=O)c1cnn(-c2nc3c(C)cccc3s2)c1C(F)(F)F,·,·,5,·,-19,·
Cc1cccc(C)c1NC(=O)COC(=O)Cc1ccsc1,·,·,-7,·,·,·
O=C1CC(/C=C/c2ccco2)=Nc2ccccc2N1,44,58*,·,80,·,9
COc1ccccc1/C=c1\sc2nc(-c3ccncc3)nn2c1=O,13,9,·,101,·,0
Cc1cc(NC(=O)c2ccccc2)nc2c1c(=O)oc1ccccc12,·,·,4,·,·,·
COc1ccc(NC(=O)COC(=O)c2cc(OC)c(OC)cc2NC(=O)c2ccco2)cc1OC,·,·,·,·,10,·
Cc1cc[n+](-c2nc([O-])n(-c3ccccc3)c2C=O)cc1,-7,-21,-30,107,12,3
CCCC(=O)NC1C2CC3CC(C2)CC1C3 (stereo not given),2,83*[fluorescence artefact?],-10,99,3,5
O=C1NCN(c2ccccc2)C12CCN(c1nnnn1-c1ccccc1)CC2,-13,2,12,122,4,7
CCCCn1c2nc3ccccc3nc2c2c(=N)oc(C)nc21,32,7,·,314*[fluorescence artefact?],·,2
COc1ccccc1N1CCN(C(=O)c2ccc3nc(-c4ccco4)c(-c4ccco4)nc3c2)CC1,66*,68*[fluorescence artefact?],17,57,23,10
O=C(N/N=C/c1ccc(C(F)(F)F)cc1)c1ccc(O)cc1,·,·,78*,·,·,·
SMILES,ERb coact inh,ERa SRC1 inh,E-sel TNF inh,ERa SRC1 pot,F-actin modifier,Calb biofilm kill
Cc1ccc2nc(NC(=O)CSCC(=O)OCC(=O)c3ccccc3)sc2c1,·,·,2,·,·,·
CCn1c2ccccc2c2cc(C3C(C#N)=C(C)NC(C)=C3C#N)ccc21,4,6,·,215*,1,4
O=C(Nc1nc(-c2nc3ccccc3s2)cs1)C1COc2ccccc2O1 (stereo not given),30,68*,-9,128,·,3
Cc1cc2cc(C)c3nnc(SCC(=O)NCc4ccco4)n3c2cc1C,16,-1,39,81,0,-3
C=CCn1c(SCC(=O)NC2CCCCC2)nnc1C(C)NC(=O)c1cccs1 (stereo not given),-5,83*,-17,129,-4,7
CC12C(=O)N(Cc3ccco3)C(=O)C1C1c3ccccc3C2c2ccccc21 (stereo not given),55*[fluorescence artefact?],47,·,163,16,4
COC(=O)/C(=C\Nc1ccc(Cl)cc1Cl)NC(=O)c1ccc(Cl)cc1Cl,46,74*[fluorescence artefact?],·,52,-2,4
CC(=O)c1cccc(N(C(=O)c2ccco2)C(C(=O)NC2CCCC2)c2ccncc2)c1 (stereo not given),-2,8,9,109,-25,-1
CCOc1ccc(C(=O)Nc2cc(C)c3c(=O)oc4ccccc4c3n2)cc1,25,33,-9,315*[fluorescence artefact?],-1,4
Cc1cccc(N(CC(=O)Nc2ccc(F)cc2)S(C)(=O)=O)c1,-2,-3,0,107,-8,55*
COc1cc(C(=O)Nc2ccc3c(c2)N(C(=O)CCN(C)C)c2ccccc2CC3)cc(OC)c1OC,·,·,2,·,·,·
Cc1nccn1-c1cc(C(C)C)c(C#N)c2nc3ccccc3n12,-4,-3,·,112,·,1
Cc1cc(NC(=O)CSc2nc(C(C)C)nc3sc(C)c(C)c23)no1,4,6,-3,147,18,7
Cc1cccc(N=C2NC(=O)/C(=C3/C(=O)N(C)c4ccccc43)S2)c1C,37,61*,-24,26,22,7
Cc1ccc(C)n1-c1ccc(C(=O)NN=C2CCCC2)cc1,·,·,-1,·,·,·
COc1cccc(-c2[nH]nc3c2C(c2ccoc2)C(C#N)=C(N)O3)c1 (stereo not given),58*,50,23,65,-11,6
CCOC(=O)C1=C(CC)OC(N)=C(C#N)C1c1ccc(OC)c(C)c1OC (stereo not given),·,·,37,·,·,·
O=C(CSc1nnc(-c2ccc(OC(F)F)cc2)o1)NC(=O)NCc1ccco1,53*,67*,·,112,-23,4
O=c1c2[nH]c3ccccc3c2ncn1CCC1=CCCCC1,45,3,-13,308*[fluorescence artefact?],-8,4
[O-]C1=N/[N+](=C/c2ccccc2Cl)CC1,9,7,11,68,-5,7
CCOc1ccc2cc(C#N)c(SCC(=O)NC(C)CC)nc2c1 (stereo not given),45,41,10,337*[fluorescence artefact?],-8,7
Cc1cc(C)cc(C(=O)Oc2coc(CSc3nnc(NC(=O)C4CC4)s3)cc2=O)c1,·,·,61*,·,·,·
O=C(O)CCC(=O)NC1CCCCCCC1,-4,-8,-68,123,100*,9
Cc1cc(NC(=O)CSc2nc3cc4c(cc3c(=O)n2CCc2ccccc2)OCO4)no1,20,30,-21,111,·,6
CCOC(=O)c1c2c(n(C)c1COC)C(=O)C(=O)c1ccc(Br)cc1-2,33,85*,-2,57,0,3
Cc1cccc(NC(=S)NC2CC3CCCC(C2)N3Cc2ccccc2)c1C (stereo not given),·,·,-36,·,·,·
Cn1nc(CC(=O)Nc2ccc(N3CCN(C(=O)OC(C)(C)C)CC3)cc2)c2ccccc2c1=O,39,72*[fluorescence artefact?],10,68,·,6
COc1ccc(C2CC(C)(c3ccc(OC)cc3OC)Nc3ccccc3N2)c(OC)c1 (stereo not given),·,·,2,·,·,·
COc1ccc(C(=O)Nn2c(CCC(=O)O)ccc2-c2ccc(C)cc2)cc1OC,·,·,-27,·,·,·

# Bioassay records deposited in PubChem by several laboratories.
